# aSyn 5UTR act: Activators working through SNCA 5'UTR binding (MLPCN). alpha-synuclein 5'UTR reporter, activators screen. activity score, % (tested at 7.5 µM), hits read low. 7.1% of 300,000 active; in the data active = activity score below about -60%
# Numbers without * were called inactive. A selection follows.
SMILES,aSyn 5UTR act
O=C1c2c(Br)c(Br)c(Br)c(Br)c2C(=O)N1c1ccccn1,-112.3*
CC(C)CNC(=O)c1coc(=O)c(Br)c1,-87.3*
Cc1ccc(C(=O)Nc2ccc3c(c2)OCO3)o1,-118.0*
O=C(/C=C/c1ccc(-c2ccccc2)o1)c1ccccc1,-66.3*
Cc1ccc(C(=O)Nc2ccc(N3CCOCC3)cc2)cc1,-95.4*
COc1ccc(OCc2cc(C(=O)O)c(C)o2)cc1,-92.8*
CCOC(=O)/C=C(/C)N1N=C(c2ccc(OC)cc2)CC1c1cccc([N+](=O)[O-])c1 (centres undefined),-165.6*
CCOc1ccc(NC(=O)c2ccc(NC(=O)COC(=O)Cc3ccc(OC)cc3)cc2)cc1,-93.3*
Cc1nc(SCCC(=O)O)c2cc(-c3ccccc3)sc2n1,67.1
CS(=O)(=O)NNC(=O)Cn1nnc(-c2ccc(OCc3ccccc3Cl)cc2)n1,-106.7*
CCOc1ccc(-c2nc3ccccc3c(=O)o2)cc1,-62.8*
CC1(C)NC(=O)N(CCCOc2ccc3c(c2)CCC3)C1=O,-76.7*
Cc1cc(C)n(-c2ccc(C(=O)Nc3sccc3C(N)=O)cc2)n1,-139.1*
CC(C)n1nnnc1SCC(=O)Nc1ccc2c(c1)OCCO2,-109.1*
C/C(=N\NC(=S)Nc1cccc(C)c1)c1ccco1,-188.6*
CN1C(=O)C(O)(c2nnc(-c3ccccc3)o2)c2ccccc21 (centres undefined),-96.0*
Cc1ccc(-c2nn(-c3ccccc3)cc2CO)o1,-82.2*
CCS(=O)(=O)c1ccc(O)c(NC(=O)/C=C/c2ccccc2)c1,-110.0*
Cc1cc(N2CCN(C)CC2)nc2ccc(NC(=O)c3ccc(Br)o3)cc12,-102.8*
COc1ccc2c(c1)c(C(=O)N/N=C/c1ccc(Br)cc1)c(C)n2C,-115.5*
CCN1CCN(Cc2ccc(NC(=O)c3ccc(C)c(NC(=O)C(=O)c4c[nH]c5ccccc45)c3)cc2C(F)(F)F)CC1,111.6
O=C1Nc2cc(Cl)c(Cl)cc2N(O)N1c1ccc(Cl)cc1,-149.3*
N/C(=N\OC(=O)Cc1ccccc1)c1ccc(Br)cc1,-79.9*
Cc1ccc(C(=O)CNc2ccc(Br)cc2)cc1,-71.4*
COc1ccccc1NC(=O)NC(=O)c1ccccc1,-136.9*
SMILES,aSyn 5UTR act
Cc1nn(C(=O)c2cccs2)c(N)c1-c1ccccc1,-125.5*
CN1CCN(/C=N/c2sc3c(c2C#N)CCCCC3)CC1,-147.3*
CCCCN1C(=O)/C(=C2\SC(N3CCCCC3)=NC2=O)c2ccccc21,-149.0*
Cc1cc(NC(=O)c2ccc([N+](=O)[O-])cc2)no1,-130.3*
Cc1cc(-c2nnc3n2N=C(c2ccc(F)cc2)CS3)n[nH]1,-76.8*
O=C(Cn1nnc(-c2ccccc2F)n1)N1CCCCC1,-120.2*
Cn1ncc(Cl)c1C(=O)Nc1ccc2c(c1)CCC2,-138.1*
Cc1ccc(NC2c3ncccc3C(=O)N2c2ccccc2C)cc1C (centres undefined),-167.5*
CCC(=O)NCCc1nc2cc(NC(=O)c3ccco3)ccc2n1C,-72.7*
Cc1nc(-c2ccc3c(c2)OCCO3)cs1,-122.1*
O=C(Nc1ccccc1)Nc1ccc(Br)c(Cl)c1,-126.0*
Cc1ccc(C(=O)NCc2ccccn2)c(Cl)c1,-92.0*
Cc1nc(-c2ccccn2)sc1C(=O)Nc1ccc(F)cc1F,-127.5*
O=C(Nc1ccccc1)C1COc2ccccc2O1 (centres undefined),-81.9*
Cc1cc(N2CCN(C(=O)c3ccco3)CC2)n2ncc(-c3ccccc3)c2n1,-78.5*
Cc1occc1C(=O)Nc1cccc(C(=O)O)c1,-84.5*
COc1ccccc1NC(=O)COc1ccc2c(c1)OCO2,-75.7*
Cn1c2ccccc2c(=O)c2cc(C#Cc3ccc(N)cc3)ccc21,-89.1*
CCc1nnc(NC(=O)c2cccc(NC(=O)C(C)C)c2)s1,-81.3*
CCN(CC)C(=O)Cn1cc(C(=O)C(=O)Nc2ccc3c(c2)OCCO3)c2ccccc21,-90.9*
CN1CCN(CCOc2ccc(-c3ccccc3)cc2)CC1,-109.9*
COc1ccc2nc(C)cc(SCC(=O)N/N=C/c3cccc4ccccc34)c2c1,47.1
NS(=O)(=O)c1ccc(NC(=O)/C=C/c2cccc(Cl)c2)cc1,-81.1*
O=C(NC(=O)c1ccccc1O)c1ccc(C(F)(F)F)cc1,-69.0*
C=CCn1c(C)cc(C(=O)CSc2nc3ccccc3[nH]2)c1C,59.3
SMILES,aSyn 5UTR act
Fc1ccccc1NC(=S)NCCc1ccccc1,-117.8*
COc1ccc2c(c1)C(C)=CC(C)(C)N2S(=O)(=O)c1ccc(C)cc1,-62.6*
Cc1cc(/C=C(\C#N)C(=O)NCC2CCCO2)c(C)n1-c1ccc(Cl)cc1 (centres undefined),-267.3*
CSc1ccc(N=Nc2c(C)[nH]n(C)c2=O)cc1,-62.1*
CSc1ccc(NC(=O)Nc2ccccc2C(N)=O)cc1,-92.0*
CCCCn1c(-c2ccccc2)cnc1SCC(=O)NCCc1ccc(OC)c(OC)c1,-135.8*
CCCNC(=O)c1ccccc1NC(=O)c1ccc2c(c1)NC(=O)C(C)S2 (centres undefined),-96.1*
C=CCn1c(C)cc(C(=O)COc2nncc3ccccc23)c1C,-122.6*
COc1ccc(C2=NN(C(C#N)c3ccc(OC)c(OC)c3)C(c3ccccc3)C2)cc1 (centres undefined),-172.2*
COc1ccccc1-c1nnc(Sc2nc([N+](=O)[O-])nn2C)o1,-82.7*
O=C(Nc1ccccc1Cl)c1ccn[nH]1,-89.6*
COc1cc(/C=N/N=C2/NC(=O)C(CC(=O)O)S2)ccc1OCc1ccc(Cl)cc1 (centres undefined),-148.6*
c1ccc(-c2nnc(-c3ccccn3)s2)nc1,78.4
COc1ccc(/C(C)=N/NC(=O)OC(C)(C)C)cc1[N+](=O)[O-],-67.7*
O=C(c1cc(COc2ccc(F)cc2Cl)on1)N1CCCCCC1,-116.4*
CCNC(=O)c1sc(-c2ccccc2)nc1C,-66.2*
COc1ccc(CC(=O)NCc2ccc(-n3cccc3)cc2)cc1OC,63.9
Cc1ccc(C)c(Cn2nnc(C(=O)Nc3ccc4c(c3)OCCO4)c2N)c1,-106.5*
CCOC(=O)c1c(NC(=O)CSc2nc3ccccc3[nH]2)sc2c1CC(C)(C)NC2(C)C,-100.9*
CCOc1ccc(OCc2ccc(C(=O)OCc3ccccn3)o2)cc1,-63.8*
CCN(CC)c1ccc(NC(=O)CCCCC(=O)Nc2ccc(N(CC)CC)cc2)cc1,62.8
O=c1c2[nH]c3ccccc3c2nc2n1CCCS2,-75.3*
CCOc1ccc(-c2nnc(NC3=NCCCCC3)o2)cc1,-117.0*
CCOC(=O)C(NC(=O)Nc1ncccn1)(Oc1ccccc1)C(F)(F)F (centres undefined),-83.3*
CCOC(=O)c1ccc(NCc2nc3ccccc3[nH]2)cc1,-149.3*
SMILES,aSyn 5UTR act
CCN1C=CC(=C2C(=O)c3ccccc3C2=O)C=C1,96.1
N/C(=N\OC(=O)c1cccs1)c1cccc(Br)c1,-128.2*
Cc1nc2ccc(NC(=O)c3cc(Cl)ccn3)cc2s1,-74.0*
Cc1ccc(-c2nc(NC(=O)c3nn(C)cc3[N+](=O)[O-])sc2C)cc1,99.4
Cc1ccc(C(=O)Nc2ccccc2C(=O)NC(C(=O)O)C(C)C)cc1 (centres undefined),-68.5*
CC(C)c1ccc(CNc2ncc(Br)cn2)cc1,-153.1*
CCCC(=O)Nc1ccc(NC(=O)c2cccc(OC)c2)nc1,-159.8*
O=C(Nc1ccc(Cl)cn1)c1ccc2nccnc2c1,-112.1*
Cc1cccc(-c2noc(Cc3ccccc3)n2)c1,-169.5*
O=C(NCc1cccnc1)/C(=C\c1ccc(-c2ccc(Br)cc2)o1)S(=O)(=O)c1ccccc1,-138.4*
CCCC(=O)N1CCN(c2nc3ccccc3s2)CC1,-103.9*
Cc1cccc(-n2cnc3cc(C(=O)N4CCCCC4)ccc32)c1,-74.0*
N/C(=N\O)c1ccc(NC(=O)c2cccs2)cc1,-81.1*

# Screens from PubChem BioAssay.
